Laboratory results from PubChem BioAssay (NCI).
This is part of a sample that, as a whole, favours compounds with a hit. Of some 79,000 tested, about 15% had one in any assay. The source made the active and inactive calls. No stated cut-off is given here; in the data, active means growth inhibition above about 70%; inactive means the rest.

What was measured:
[1] = NCI Yeast Anticancer Drug Screen. Data for the rad50 strain (AID 155);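 further: 0% = growth of vehicle-only cultures of the same strain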; conditions: S. cerevisiae rad50 strain growth inhibition; at 50.0 µM; stronger effect = higher value
Method in brief: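 Cells are treated with compound, grown, and their growth is then scored against vehicle-only cultures of the same repair-deficient yeast strain.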

[2] = NCI Yeast Anticancer Drug Screen. Data for the mec2-1 strain (AID 157); conditions: S. cerevisiae mec2-1 strain, at 50.0 µM, stronger effect = higher value
Method in brief: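 Compounds were applied to mec2-1 yeast cells. Their growth was then compared with that of vehicle-treated cultures to give growth inhibition.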

[3] = NCI Yeast Anticancer Drug Screen. Data for the sgs1 mgt1 strain (AID 161);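 further: 0% = growth of cultures given vehicle only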; conditions: S. cerevisiae sgs1 mgt1 strain, at 50.0 µM, stronger effect = higher value
Method in brief: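 Compounds are added to genetically altered yeast, and growth is compared with cultures given vehicle alone to give percent inhibition.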

[4] = NCI Yeast Anticancer Drug Screen. Data for the cln2 rad14 strain (AID 165);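 further: 0% = growth equal to vehicle treated cultures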; conditions: S. cerevisiae cln2 rad14 strain, at 50.0 µM, stronger effect = higher value
Method in brief: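 Strain: cln2 rad14 yeast, altered in cell cycle control and DNA damage repair. Read-out: growth inhibition vs vehicle.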

[5] = NCI Yeast Anticancer Drug Screen. Data for the bub3 strain (AID 167); conditions: S. cerevisiae bub3 mutant strain, at 50.0 µM, stronger effect = higher value
Method in brief: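 Part of a panel of yeast mutants defective in DNA damage repair or cell cycle regulation. Each strain is grown with compound, and inhibition is calculated relative to solvent-treated cultures.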

[6] = NCI Yeast Anticancer Drug Screen. Data for the mlh1 rad18 strain (AID 175); conditions: S. cerevisiae mlh1 rad18 strain growth inhibition; at 50.0 µM; stronger effect = higher value
Method in brief: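 A repair-deficient yeast strain is exposed to test compound, and growth is scored relative to vehicle-treated controls.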

Measured: growth inhibition

CCOC(=O)N1C=Cc2ccccc2C1C(=N)N (configuration not stated)
inactive: [1] -20.2% | [2] -12.3% | [3] -11% | [4] -7.7% | [5] -6.3% | [6] -13.6%

COC(=O)C(C#N)(CCc1ccc([N+](=O)[O-])cc1)CCc1ccc([N+](=O)[O-])cc1
inactive: [1] 14.8% | [2] -4.25% | [3] 3% | [4] -6.7% | [5] 5.6% | [6] 25.9%

CCOC(=O)C(Nc1cc([N+](=O)[O-])ccc1C(=O)OC)(OC)C(=O)OCC
inactive: [1] 13.2% | [2] 15.4% | [3] 34.1% | [4] 0.95% | [5] 1.15% | [6] 27.4%

NCCNCCCNCCN
inactive: [1] 7.85% | [2] -2.4% | [3] 7.95% | [4] -2.45% | [5] 27.4% | [6] 6.45%

CC1=CC(=O)C(=O)C2=C1OC1(C2)C(C)CCC2C3(C)CCC(O)C(C)(C)C3CCC21C (configuration not stated)
active: [1] 86.5% | [2] 89.8% | [3] 89.1% | [4] 88.2% | [5] 86.3% | [6] 87.2%

O=C1C=CC2(CC=CCC2)CC1 (configuration not stated)
inactive: [1] 5.25% | [2] -8.4% | [3] -1.6% | [4] -23.4% | [5] -11.8% | [6] 0.55%

COc1cccc(N2C(Cl)C(=O)C2c2c[nH]c3ccccc23)c1 (configuration not stated)
inactive: [1] -31.4% | [2] -37.2% | [3] -47.6% | [4] -23.1% | [5] -28.9% | [6] -47%

C1=NCCN=Cc2ccccc2O/N=N/Oc2ccccc21
inactive: [1] -14.9% | [2] -1.95% | [3] -0.85% | [4] -44.4% | [5] 15.4% | [6] -4.7%

COC(=O)c1cccc(O)c1O
inactive: [1] 12.9% | [2] -0.3% | [3] -1.5% | [4] -41.4% | [5] 18% | [6] -0.65%

CCOC(=O)c1c(Br)c(-c2ccc(OC)cc2)c(Br)n1C
inactive: [1] -12.8% | [2] 9.8% | [3] -22.2% | [4] -48% | [5] -39% | [6] -5.95%

CCOc1cc(C(=O)O)cc(OCC)n1
inactive: [1] -0.1% | [2] -9.45% | [3] 9.2% | [4] -29.4% | [5] 8.95% | [6] 3.05%

CC(=O)Oc1ccc(O)c(C(=O)O)c1
inactive: [1] 1.8% | [2] -7.15% | [3] -4.95% | [4] -1.35% | [5] 0.2% | [6] 17.3%

CC1(C)CC[C@]2(C(=O)O)CC[C@]3(C)C(=CC[C@@H]4[C@@]5(C)CC[C@@H]6OC(C)(C)OC[C@@]6(C)[C@@H]5CC[C@]43C)[C@H]2C1
inactive: [1] 3.7% | [2] 10.8% | [3] -19.9% | [4] -5.1% | [5] -8.65% | [6] -62.6%

N#C/C(C(N)=O)=C1\CCCc2sccc21
inactive: [1] -13.3% | [2] 5.9% | [3] -6.3% | [4] -30.1% | [5] -4.75% | [6] 3.4%

CCOC(=O)C1Sc2c(c(=O)n(C)c3ccccc23)C1=O (configuration not stated)
inactive: [1] 34.1% | [2] 36.6% | [3] 34.1% | [4] 40.7% | [5] -8.45% | [6] 41.2%

CCOC(=O)C1(C)CCC(C(=O)OC)C1=O (configuration not stated)
inactive: [1] -36.1% | [2] -31.1% | [3] -54.8% | [4] -5.45% | [5] -59.6% | [6] -18.1%

CCN(C(=N)C#N)c1ccccc1
inactive: [1] 29.8% | [2] 13.2% | [3] 10.1% | [4] 24.4% | [5] 29.9% | [6] 27.1%

Cc1c(COC(=O)NC(C)C)c(COC(=O)NC(C)C)c2n1CS(=O)(=O)C2
inactive: [1] -16.2% | [2] 6.55% | [3] -3.2% | [4] 7.3% | [5] -5.7% | [6] 6.35%

CC(C(=O)c1ccccc1)C(O)(C(F)(F)F)C(F)(F)F (configuration not stated)
inactive: [1] -5.15% | [2] 2.6% | [3] 4.25% | [4] -24.4% | [5] -0.85% | [6] -9.05%

O=C1c2scnc2-c2nccc3c2c1nc1ccccc13
active: [2] 75.5% | [5] 80.9% | [6] 74.9%
inactive: [1] 60.3% | [3] 66.8% | [4] 53.2%

CC(=O)C1(c2ccccc2)C(C)(C)C(C)(C)C(=O)C(C)(C)C1(C)C
inactive: [1] 19.4% | [2] 7.55% | [3] 15.4% | [4] 16.9% | [5] 12.9% | [6] 21.6%

CCCCCCCCCCCC1=C(O)C(=O)C(Br)=C(O)C1=O
inactive: [1] 39.6% | [2] 14.3% | [3] 44.9% | [4] 19.1% | [5] -9.65% | [6] 49.9%

Cc1cc(N)c(C)c2ccncc12
inactive: [1] -11.4% | [2] 0% | [3] -11.5% | [4] -15.2% | [5] 24.2% | [6] 2.75%

c1ccc(CSc2ccc3ccccc3c2)cc1
inactive: [1] -4.3% | [2] -20.1% | [3] -13.5% | [4] -51.8% | [5] -4.1% | [6] -29.9%

Nc1[nH]c(=O)nc2snnc12
inactive: [1] 2.35% | [2] -2.3% | [3] 14.9% | [4] 16.3% | [5] 6.1% | [6] -57.9%

O=[N+]([O-])c1ccc(N=N/C(Cc2ccccc2)=N\Nc2ccccc2)cc1
inactive: [1] 31.4% | [2] 12.9% | [3] -0.2% | [4] 22.6% | [5] -10.4% | [6] 4.65%

NC(=O)c1sc(N2CCCC2)nc1N
inactive: [1] 13.2% | [2] 23.9% | [3] 22.1% | [4] 0.95% | [5] 9.8% | [6] 9.05%

O=C1/C(=C\c2ccccc2)Cc2cc3c(cc21)OCO3
inactive: [1] 6.1% | [2] 1.85% | [3] -3.55% | [4] -15.9% | [5] 8.95% | [6] -6.45%

CCCC(=O)Oc1ccc(C)cc1C(C)(C)C
inactive: [1] 6.65% | [2] -22.2% | [3] -4.95% | [4] 9.5% | [5] -10.2% | [6] 4.25%

CCN(CC)CCNc1cc(OC)c(N)c2cccnc12
inactive: [1] 14.2% | [2] 19.9% | [3] -2.7% | [4] -6.75% | [5] 46.6% | [6] 40.4%

CCC1(C(=O)OC)CCC2C3CCC4CCCCC4(C)C3CCC21C (configuration not stated)
inactive: [1] 4.6% | [2] -8.9% | [3] 9.25% | [4] -3.95% | [5] 5.4% | [6] 11.1%

CCOC(=O)N1c2ccccc2OC1C#N (configuration not stated)
inactive: [1] -17.3% | [2] 1.3% | [3] -4.4% | [4] -33.1% | [5] 51.3% | [6] 13.5%

O=C(O)c1cc(Cl)ccc1[N+](=O)[O-]
inactive: [1] 18.6% | [2] -11% | [3] 5.5% | [4] 7.65% | [5] 2.3% | [6] 11%

Brc1c(-c2ccccc2)oc2nc3ccccc3nc12
inactive: [1] 17.2% | [2] 0.2% | [3] 0.2% | [4] 7.45% | [5] 12.6% | [6] 3.8%

CN(C)CC1CCCCC1O (configuration not stated)
inactive: [1] -4.75% | [2] -5.85% | [3] -5.3% | [4] 25.1% | [5] 1.95% | [6] -7.35%

COC(=O)c1cc(-c2cccnc2)[nH]c(=O)c1C#N
inactive: [1] -5.4% | [2] -36.6% | [3] -39.9% | [4] -15.7% | [5] -9.7% | [6] -14.2%

CCOC(=O)N1C2C(c3ccccc3)=NC(C)(C)N2C(c2ccc([N+](=O)[O-])cc2)N1C(=O)OCC (configuration not stated)
inactive: [1] 17.9% | [2] -7% | [3] -4.55% | [4] 15.2% | [5] -2.2% | [6] -2.9%

CCOC(=O)C(c1ccsc1)C(C(=O)OCC)c1cccs1 (configuration not stated)
inactive: [1] 3.3% | [2] 23.1% | [3] -4.95% | [4] -3.35% | [5] 25.6% | [6] 17%

CC(=O)OC1CC(c2ccccc2)=NO1 (configuration not stated)
inactive: [1] -12.8% | [2] -21.5% | [3] -8.6% | [4] -21.9% | [5] -10.8% | [6] -12.4%

O=C(Nc1ccccc1)Oc1ccc(/C=N/Sc2cccc([N+](=O)[O-])c2)cc1
inactive: [1] 67.1% | [2] 60.6% | [4] 21.2% | [6] 62.2%
active: [3] 73.8% | [5] 73.8%

N#C/C(C(=O)NCc1ccccc1)=C(/N)N1CCCC1
inactive: [1] -4.95% | [2] -16.2% | [3] 0.25% | [4] -16.6% | [5] -5.3% | [6] -0.15%

CC(OC(C(O)C=O)C(O)C(O)CO)C(=O)N[C@@H](C)C(=O)O (some centres not stated)
inactive: [1] 6.1% | [2] -8.55% | [3] -0.75% | [4] -2.45% | [5] -9.2% | [6] 25.8%
